Source: PubChem
HTRA1 inhibitor – blocks human HTRA1 serine peptidase | Q92743 | recombinant HTRA1, FP-rhodamine activity-based probe, fluorescence polarization | inhibition, % at 5.96 µM | actives 0.5% (n = 340,000) | AID 504803; in the data active = inhibition above about 36%;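 also: 0% = enzyme with DMSO and 100% = wells lacking enzyme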
PAFAH2 inh – PAFAH2 (human) inhibition | Q99487 | recombinant PAFAH2, FP-rhodamine activity probe, fluorescence polarization | inhibition, % at 3.39 µM | actives 0.99% (n = 340,000) | AID 492956;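 active = inhibition above the mean over all tested compounds plus 3 SD, cut at about 30% in these data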;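 also: inhibitors block probe labeling of enzyme so polarization drops; 0% = enzyme with DMSO and 100% = wells lacking PAFAH2 protein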
pPAFAH inh – inhibitors of human plasma PAF acetylhydrolase (pPAFAH) | Q13093 | recombinant pPAFAH, FP-rhodamine probe fluorescence polarization | inhibition, % at 3.39 µM | actives 1.5% (n = 330,000) | AID 463082;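 active = inhibition above the mean inhibition across the screen plus 3 SD, cut at about 25% in these data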;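 also: inhibitors block binding of the rhodamine activity-based probe so polarization drops; 0% = enzyme with DMSO and 100% = wells lacking pPAFAH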
DAGLB inh – blocks human DAGLB lipase activity. actives 0.059% (n = 340,000). Q8NCG7. HEK293T DAGLB membrane lysate, EnzChek fluorogenic substrate. AID 504411. inhibition, % at 5.17 µM; in the data active = inhibition above about 34%;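 also: 0% = enzyme with vehicle and 100% = wells lacking enzyme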
PAFAH1B2 inh – inhibitors of human PAFAH1B2. P68402. actives 1.2% (n = 340,000). inhibition, % at 3.39 µM. AID 492953. recombinant PAFAH1B2, FP-rhodamine activity probe, fluorescence polarization;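 active = inhibition above the mean of all tested compounds plus 3 SD, cut at about 24% in these data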;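 also: 0% = enzyme with DMSO and 100% = wells lacking PAFAH1B2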
Target sequence (P68402 whole entry, looked up): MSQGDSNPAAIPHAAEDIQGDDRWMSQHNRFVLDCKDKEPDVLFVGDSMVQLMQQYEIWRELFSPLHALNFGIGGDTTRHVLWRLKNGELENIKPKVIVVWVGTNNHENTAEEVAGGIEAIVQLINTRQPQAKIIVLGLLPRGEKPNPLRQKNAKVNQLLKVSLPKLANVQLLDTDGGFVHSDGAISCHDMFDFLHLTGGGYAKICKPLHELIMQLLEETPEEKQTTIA
PAFAH1B3 inh – blocks human PAF acetylhydrolase 1B catalytic subunit 3. AID 492972. inhibition, % at 3.39 µM. actives 0.28% (n = 340,000). Q15102. recombinant PAFAH1B3, FP-rhodamine probe, fluorescence polarization;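 active = inhibition above the screen-wide average of all tested compounds plus 3 SD, cut at about 25% in these data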;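 also: 0% = enzyme with DMSO only and 100% = wells lacking PAFAH1B3 protein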
Target sequence (Q15102 whole entry, looked up): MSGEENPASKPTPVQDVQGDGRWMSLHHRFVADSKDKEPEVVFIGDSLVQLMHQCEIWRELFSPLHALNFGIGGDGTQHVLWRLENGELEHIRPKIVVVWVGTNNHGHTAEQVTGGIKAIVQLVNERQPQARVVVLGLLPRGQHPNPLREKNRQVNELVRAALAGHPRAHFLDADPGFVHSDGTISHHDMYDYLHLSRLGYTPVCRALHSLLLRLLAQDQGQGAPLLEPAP
PAFAH2 confirm – confirmation of human PAFAH2 inhibitors | shares compounds with PAFAH2 inh | recombinant PAFAH2, FP-rhodamine activity probe, fluorescence polarization | inhibition, % at 3.39 µM | actives 65% (n = 2,300) | AID 493030;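 active = mean inhibition over three repeats above a set limit taken from the earlier primary screen, cut at about 30% in these data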;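 also: inhibitor blocks binding of rhodamine activity probe so polarization falls; 0% = enzyme with DMSO and 100% = wells lacking PAFAH2 protein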
Active calls of the source: *. Shown are actives, neighbours in structure and some others; about 2.8% of the full set was active somewhere.

Screening O=C1CCCC2=C1C(c1cccc(O)c1)C1=C(N2)c2ccccc2C1=O (stereo not given) returned HTRA1 inhibitor 6.4, PAFAH2 inh 29.7*, pPAFAH inh 4.4, DAGLB inh 17.6, PAFAH1B2 inh -1.9, PAFAH1B3 inh -0.8 and PAFAH2 confirm 10.1.
Cc1ccc(C(=O)c2ccccc2C(=O)OCC(=O)NCCc2ccc(Cl)cc2Cl)cc1 was read as HTRA1 inhibitor -55.1, PAFAH2 inh 46.0*, pPAFAH inh 1.9, DAGLB inh -6.6, PAFAH1B2 inh 5.3, PAFAH1B3 inh 3.4 and PAFAH2 confirm 48.9*.
C[C@@H](C(=O)NNC(=O)c1ccc(Cl)cc1)N1C(=O)C2CC=CCC2C1=O (stereo not given in full) was read as HTRA1 inhibitor -1.2, PAFAH2 inh 3.6, pPAFAH inh 2.6, DAGLB inh 1.9, PAFAH1B2 inh 5.5 and PAFAH1B3 inh 11.8.
Screening O=C(COC(=O)C1CC2C=CC1C2)Nc1ccccc1[N+](=O)[O-] (stereo not given) returned HTRA1 inhibitor 2.0, PAFAH2 inh 76.8*, pPAFAH inh 12.9, DAGLB inh -2.6, PAFAH1B2 inh 1.0, PAFAH1B3 inh 10.8 and PAFAH2 confirm 57.7*.
For COC(=O)CCCC(=O)N1CCCC(N(C)CCc2ccccc2)C1 (stereo not given) the results were HTRA1 inhibitor 6.9, PAFAH2 inh -1.6, pPAFAH inh 0.5, DAGLB inh -1.4, PAFAH1B2 inh -2.1 and PAFAH1B3 inh 4.5.
`COc1cccc(C(=O)OCC(=O)NCCc2ccccc2)c1OC` gave HTRA1 inhibitor -1.5, PAFAH2 inh 57.7*, pPAFAH inh 15.2, DAGLB inh 1.3, PAFAH1B2 inh -1.0, PAFAH1B3 inh 9.5 and PAFAH2 confirm 44.0*.
Screening CCS(=O)(=O)c1ccc(O)c(NC(=O)NC2CCCCC2)c1 returned HTRA1 inhibitor 3.0, PAFAH2 inh 81.0*, pPAFAH inh 10.4, DAGLB inh 2.2, PAFAH1B2 inh 8.2, PAFAH1B3 inh 0.3 and PAFAH2 confirm 64.2*.
For CN(C)c1cccc(C(=O)OCC(=O)NCc2ccco2)c1 the results were HTRA1 inhibitor 2.3, PAFAH2 inh 56.6*, pPAFAH inh 9.2, DAGLB inh -6.9, PAFAH1B2 inh -1.0, PAFAH1B3 inh -6.1 and PAFAH2 confirm 44.0*.
Cc1cc(O)c(/C=N/Nc2cccc(Cl)c2)c(=O)o1 was read as HTRA1 inhibitor -3.5, PAFAH2 inh 38.2*, pPAFAH inh 4.0, DAGLB inh 1.8, PAFAH1B2 inh 0.9, PAFAH1B3 inh 6.0 and PAFAH2 confirm 30.4*.
`COc1ccc(Cl)cc1Nc1nc(-c2sc(NC(=O)C(C)(C)C)nc2C)cs1` gave HTRA1 inhibitor -1.0, PAFAH2 inh 2.6, pPAFAH inh 9.8, DAGLB inh 0.3, PAFAH1B2 inh 2.4 and PAFAH1B3 inh 9.9.
For O=C(COC(=O)/C=C/c1ccc(Cl)cc1)NC1CC1 the results were HTRA1 inhibitor -5.0, PAFAH2 inh 52.1*, pPAFAH inh 5.6, DAGLB inh 2.1, PAFAH1B2 inh -1.6, PAFAH1B3 inh 6.2 and PAFAH2 confirm 33.7*.
O=C(Oc1ccc(C(=S)N2CCOCC2)cc1)c1ccccc1 was read as HTRA1 inhibitor -5.7, PAFAH2 inh -0.1, pPAFAH inh 0.2, DAGLB inh -0.1, PAFAH1B2 inh 0.0 and PAFAH1B3 inh -1.9.
`CSCC[C@H](NC(=O)[C@@H]1Cc2c([nH]c3ccccc23)C2c3ccccc3C(=O)N21)C(=O)NCC1CCCO1` (stereo not given in full) gave HTRA1 inhibitor 5.8, PAFAH2 inh 6.0, pPAFAH inh -4.3, DAGLB inh -0.8, PAFAH1B2 inh 7.9 and PAFAH1B3 inh 2.0.
For COc1cc(Cl)c(C)cc1NC(=O)COC(=O)c1ccc(CN2CCCC2=O)cc1 the results were HTRA1 inhibitor -10.7, PAFAH2 inh 43.3*, pPAFAH inh 8.8, DAGLB inh -2.5, PAFAH1B2 inh -5.7, PAFAH1B3 inh -0.3 and PAFAH2 confirm 23.3.
Screening CCN(CC(=O)Nc1ccc2c(c1)OCCO2)C(=O)c1ccc([N+](=O)[O-])s1 returned HTRA1 inhibitor 2.2, PAFAH2 inh 5.5, pPAFAH inh 3.0, DAGLB inh 3.7, PAFAH1B2 inh 1.2 and PAFAH1B3 inh 8.4.
